# Target: Small nuclear ribonucleoprotein G (UniProt P62308)
# Assay: cross-link between two proteins; cross-linking mass spectrometry
substance,measurement,value
"Small nuclear ribonucleoprotein-associated proteins B and B', P14678",listed as a hit,yes

# Reference: article PMC10943123
